High-throughput results from PubChem.
Rows were chosen to be rich in hits. Some 6% of all compounds tested hit in one or more screens of this group.
D1 antag: blocks dopamine activation of the human D1 receptor; HEK293 TREx D1 cells, calcium flux, dopamine EC80; active compounds read low; activity change, negative = inhibition, % at 10 µM; P21728; hit rate 3.2% among 360,000; in the data active means activity change below about -30%
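HEK293 T-REx cells expressing inducible, force-coupled D1 receptor; no-wash Ca dye, 30–90 min RT. Cmpd → 180 s read at 1 Hz → EC80 DA → 180 s read.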
D1 agonist: activates the human D1 dopamine receptor; AID 504660; hit rate 1% among 360,000; activation, % at 2 µM; P21728; HEK293 T-REx D1 cells, calcium flux, agonist mode; in the data active means activation above about 30%
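Agonism was scored from calcium flux recorded over 180 s (1 read/s) after pintool compound addition, following a 10-cycle baseline. Cells were inducible force-coupled HEK293 TREx D1, plated overnight at 30 C and loaded with no-wash calcium dye.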
D3 antag: blocks the human D3 dopamine receptor. AID 652054. hit rate 2.5% among 360,000. max response, negative = inhibition, %. P35462. D3R cells, DiscoveRx beta-arrestin luminescence, antagonist mode; active compounds read low; in the data active means max response below about -50%; inconclusive means no clear call, values can overlap the other calls
Target sequence (P35462 whole entry, looked up): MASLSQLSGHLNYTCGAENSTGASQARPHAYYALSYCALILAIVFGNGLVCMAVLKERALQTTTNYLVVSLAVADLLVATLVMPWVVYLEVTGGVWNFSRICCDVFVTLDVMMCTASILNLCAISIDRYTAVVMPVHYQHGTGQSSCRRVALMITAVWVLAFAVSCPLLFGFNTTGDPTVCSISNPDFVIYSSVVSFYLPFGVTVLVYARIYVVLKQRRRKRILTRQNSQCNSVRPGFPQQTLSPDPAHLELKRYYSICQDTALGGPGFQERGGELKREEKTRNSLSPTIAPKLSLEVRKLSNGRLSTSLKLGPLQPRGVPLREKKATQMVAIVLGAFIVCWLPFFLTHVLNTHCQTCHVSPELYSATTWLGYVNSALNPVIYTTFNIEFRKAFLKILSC
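Cells expressing the human receptor were seeded at 1500 cells/well, incubated overnight at 37 degrees C in 5% CO2, then exposed to library compounds with dopamine controls for 90 minutes at 37 degrees C before luminescent detection.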
D3 ag: activates the human D3 dopamine receptor; hit rate 0.58% among 410,000; max activation, %; P35462; D3R DiscoveRx beta-arrestin cells, luminescence, 90 min; in the data active means max activation above about 30%
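Cells at 1500/well, incubated overnight, then treated with pinned compounds (dopamine as control) for 90 min at 37 degrees C. DiscoveRx reagent added for 30 - 60 minutes at room temperature; luminescence read.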
D1 potentiator: human D1 dopamine receptor positive modulation; potentiation, % at 10 µM; HEK293 TREx D1 cells, calcium flux, dopamine EC20 potentiation; AID 504651; P21728; hit rate 0.036% among 360,000; in the data active means potentiation above about 30%
Numbers stand for hits; . = inactive; ? = inconclusive; / = not tested or not shown.

SMILES | D1 antag | D1 agonist | D3 antag | D3 ag | D1 potentiator
Cc1cc(C)n(C(C)CC(=O)Nc2ccc(Cl)cc2C)n1 (stereo not drawn) | . | . | / | . | .
COc1ccc(CNc2ccc(Br)cc2)cc1 | . | . | . | . | .
Cc1ccc(NC(=O)CCCCCN2C(=O)c3ccccc3C2=O)nc1 | -32 | . | . | . | .
COC(=O)[C@@]12C[C@@H](CC(=O)N3CCOCC3)C(=O)N(Cc3ccc4c(c3)OCO4)C1=CCC(C)(C)C2 | / | / | ? | 35 | /
N#Cc1c(NC(=O)CSc2ncccn2)oc(-c2ccccc2)c1-c1ccccc1 | / | / | . | . | /
O=C(O)CNC(=O)c1ccccc1 | -34 | . | . | . | .
CCCOc1cccc(C2C(C(=O)c3ccco3)=C(O)C(=O)N2c2nnc(C)s2)c1 (stereo not drawn) | . | 76 | . | . | /
CN(C)CCCN1c2ccccc2C(C)(C)c2ccccc21 | / | / | / | . | /
O=C(NNC(=O)c1cccs1)c1cccnc1 | -54 | . | . | . | .
O=C1[C@H]2[C@@H](c3ccccc3)N[C@]3(CCCN(Cc4ccco4)C3=O)[C@H]2C(=O)N1Cc1ccccc1 | / | / | -56.0 | . | /
CCc1ccc(NCc2cc3cc4c(cc3n(CC(=O)Nc3ccc(F)cc3)c2=O)OCCO4)cc1 | . | . | / | . | .
COc1cccc(-n2c(COc3ccccc3C)nnc2SCC(=O)O)c1 | -32.2 | . | . | . | .
COc1ccc(N2C(=O)CC(Nc3ccc(C(=O)O)cc3)C2=O)cc1OC (stereo not drawn) | . | . | . | . | .
CCC(C)NC(=O)c1ccc(CS(=O)(=O)c2ccc(OC)cc2)o1 (stereo not drawn) | -38 | . | . | . | .
CCOC1=C2[C@H]([C@H]3C(=O)N(c4ccccc4)C(=O)[C@H]3C1)[C@@H](C(C)C)N(S(=O)(=O)c1ccc(C)cc1)[C@H]2c1ccccc1 | / | / | . | . | /
CCC(C(=O)NCCc1ccc(SC)cc1)n1nc(C)c2c(C)n(-c3ccc(C)cc3)nc2c1=O (stereo not drawn) | . | . | / | . | .
CCOc1ccccc1N1CC(c2nc3ccccc3n2CCCCOc2ccccc2)CC1=O (stereo not drawn) | . | 31 | / | . | .
COCCCn1c(=O)c2sccc2n2c(CCCC(=O)NCc3ccccc3OC)nnc12 | . | . | . | . | .
Cc1[nH]nc2c1C1(CCN(Cc3ccccc3)CC1)C(C#N)=C(N)O2 | . | . | . | . | .
COC(=O)c1ccc(Sc2ccc(C)cc2)c(N)c1 | -36 | . | . | . | .
Cc1cc(N2C(=O)CC(N3CCN(c4ccc(C(=O)c5cccs5)cc4)CC3)C2=O)no1 (stereo not drawn) | . | . | -52.1 | . | .
Cc1ccc(C)c(NC(=O)CCCN2C(=O)C(c3ccccc3)Oc3cccnc32)c1 (stereo not drawn) | . | . | / | . | .
COC(=O)Cc1csc(NC(=O)CSc2nncn2C)n1 | / | / | . | . | /
O=C(c1ccc(CS(=O)Cc2ccc(Cl)cc2)o1)N1CCN(c2ccccn2)CC1 (stereo not drawn) | -36.4 | . | . | . | .
Cc1nc(N2CCN(Cc3ccc4c(c3)OCO4)CC2)c2cc(-c3ccccc3)sc2n1 | . | . | . | . | .
SMILES | D1 antag | D1 agonist | D3 antag | D3 ag | D1 potentiator
CCOC(=O)C1(C)CCCN(C(=O)c2cccnc2)C1 (stereo not drawn) | / | / | . | . | /
O=C(Nc1ccc(F)c(F)c1)C1CCCN1S(=O)(=O)c1cccc2nsnc12 (stereo not drawn) | . | . | / | . | .
O=C(CCN1C(=O)c2ccccc2C1=O)NCCC1=CCCCC1 | . | . | . | . | .
CCSc1nnc(NC(=O)c2cnccn2)s1 | . | . | -135.5 | . | .
COc1cccc(C2C(C(=O)c3cccs3)=C(O)C(=O)N2c2cc(C)on2)c1 (stereo not drawn) | . | . | -55 | . | .
COc1ccc(CNC(=O)C2CCN(S(=O)(=O)Cc3ccccc3)CC2)cc1 | . | . | / | . | .
OC[C@@H](O)C(O)[C@H](O)CO | / | / | / | . | /
CCN(CC)CCOC(=O)c1ccc(NC(=O)CCCN2C(=O)S/C(=C/c3ccc(OC)cc3)C2=S)cc1 | -65 | . | -83 | . | .
CCN(CC)c1ccc(N=Nc2nn(C)c(C)c2[N+](=O)[O-])cc1 | . | . | -58.6 | . | .
COc1ccc(C)cc1NC(=O)C1CCN(S(=O)(=O)c2c(C)noc2C)CC1 | . | . | . | 40 | .
COC(=O)CN(n1cnnc1)S(=O)(=O)c1ccc(C)cc1 | . | . | -54 | . | .
CCCCCCCCN1C(=O)[C@H](CC(=O)NCc2ccc(C)o2)C[C@@]2(C(=O)OC)CC(C)(C)CC=C12 | / | / | . | . | /
CCCc1cc(=O)[nH]c(SCc2nc3ccccc3s2)n1 | . | . | . | 42.9 | .
O=C(COC(=O)C1CCN(S(=O)(=O)c2cccs2)CC1)NCc1ccc(F)cc1 | . | . | . | . | .
COc1ccc(-c2cc(-c3n[nH]c(=S)n3-c3cc(OC)ccc3OC)[nH]n2)cc1 | . | . | . | . | .
COc1cc(C)ccc1OCCSc1nnc(-c2cccs2)o1 | . | . | / | . | .
COc1ccc(C(=O)N/N=C/c2cccnc2)cc1 | . | . | . | . | .
COc1ccc(CNC(=O)CCSc2ccc(F)cc2)cc1OC | -39.5 | . | . | . | .
CN1C(=O)c2cccc3c(N(C)C)ccc(c23)C1=O | . | 60 | . | . | .
Cc1ccc(CNS(=O)(=O)c2ccc3c(c2)OCCO3)cc1 | . | . | . | . | .
N#Cc1c(-c2ccccc2)cc(-c2ccccc2)nc1SCC(O)CS(=O)(=O)Cc1ccc(Cl)cc1 (stereo not drawn) | . | . | / | . | .
CC(c1ccco1)N(C(=O)C12CC3CC(CC(C)(C3)C1)C2)c1ccccn1 (stereo not drawn) | . | . | -58 | . | .
CN(C)c1nc(N(C)C)n(C(=O)c2ccc(F)cc2)n1 | -33 | . | . | . | .
COc1ccc(C(=O)COC(=O)CCn2c(C)csc2=O)c(OC)c1 | / | / | . | . | /
O=C(NNc1ccccn1)c1ccccc1CC[N+](=O)[O-] | -44 | . | . | . | .
